From PubChem
VACV mCherry inh = qHTS for Stage-Specific Inhibitors of Vaccinia Orthopoxvirus: mCherry Reporter Primary qHTS. Vaccinia virus mCherry reporter infection, fluorescence. Potency, µM (titrated, usually from 36.5 µM), for inactives: at the highest dose activity change, negative = inhibition, most hits filed as inhibitors. hit rate 0.63% among 310,000; calls by dose curve; tested in A549 cells; note: potency is the fitted concentration of half-maximal effect; nearly all actives have a fitted effect of over 35% in size
FMDV antiviral = High Throughput Screening for Foot and Mouth Disease Virus Antivirals; AID 1159524, 2015; FMDV antiviral cell-based qHTS; hit rate 1.2% among 410,000; Potency, µM (doses to about 57.9 µM), without a hit: top-dose activity change, negative = inhibition, hits mostly inhibitors; calls by dose curve; tested in HEK293T cells; note: read-out not given here; potency is the fitted concentration of half-maximal effect; nearly all actives have a fitted effect of over 45% in size
HCV inh = qHTS Assay for Inhibitors of Hepatitis C Virus (HCV) | Huh7.5.1 HCVcc-Cre infection, luciferase reporter, 44 h | Potency, µM (doses to about 41.8 µM), for inactives: at the highest dose activity change, negative = inhibition, most hits filed as inhibitors | hit rate 3.4% among 340,000 | AID 651820, 2012; note: potency is the fitted concentration of half-maximal effect
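Seed cells (1,000/well) for 4 h; treat with compound and infect with HCVcc-Cre, moi about 0.5. Incubate 44 h, then detect luciferase activity.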
Vaccinia Venus = qHTS for Stage-Specific Inhibitors of Vaccinia Orthopoxvirus: Venus Reporter Primary qHTS. Vaccinia virus Venus reporter expression, fluorescence. Potency, µM (titrated, usually from 36.5 µM), for the others: top-dose activity change, negative = inhibition, most hits filed as inhibitors. hit rate 0.46% among 330,000; calls by dose curve; tested in A549 cells; note: potency is the fitted concentration of half-maximal effect; nearly all actives have a fitted effect of over 30% in size
HCMV antiviral = qHTS Assay for inhibitors of the human cytomegalovirus (HCMV) | HFF cells, HCMV-luciferase reporter, 72 h; active compounds read low | activity change, negative = inhibition, % at 57.5 µM | hit rate 4.5% among 410,000; in the data active = activity change below about -60%; inconclusive = no clear call, values can overlap the other calls; inactive = above about -39%
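After 16 h attachment at 37C, HFF cells received test compound and HCMV-luciferase (1 PFU/cell); reporter luminescence read 72 h later, data normalized against buffer-only and known inhibitor Salinomycin.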
Sm TGR block = qHTS Assay for the Inhibitors of Schistosoma Mansoni Peroxiredoxins; Potency, µM (highest dose often 114 µM), without a hit: top-dose activity change, negative = inhibition, actives largely listed as inhibitors; purified TGR, DTNB reduction, TNB absorbance 405 nm; AID 485364, 2010; hit rate 3% among 360,000; note: potency is the fitted concentration of half-maximal effect; nearly all actives have a fitted effect of over 60% in size
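TGR 20 nM + NADPH 100 uM (dispensed conc.), cpd preinc 15 min RT; start with NADPH (500 uM addition) then DTNB (15 mM addition). Kinetic TNB absorbance, 405 nm filter. Four-parameter Hill fit across titration.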
The depositor's hits bear a star; [ ] = dose if it differs, or a comment. Most compounds without a hit are left out; they make up all but 9.3% or so of the library. Unless noted, calls come from the whole dose curve; as a rule, active = well fitted curve in the direction sought with a large enough effect; inconclusive = small, poorly fitted or top-dose-only effect, or another doubt; inactive = no such curve, though single readings can be large; an effect the other way counts as inactive or inconclusive. % is set by controls: 0 for no effect and ±100 for the full control effect.

For Cc1cc(C(=O)N/N=C2\CC(=O)CC(C)(C)C2)c(C)n1-c1ccc(F)cc1 the results were VACV mCherry inh inactive, FMDV antiviral 0%, HCV inh -20%, Vaccinia Venus -14%, HCMV antiviral -64* and Sm TGR block inconclusive.
COc1ccc(S(=O)(=O)N(C)c2ccc(C(=O)N3CCC(C(N)=O)CC3)cc2)cc1 was read as VACV mCherry inh -9%, FMDV antiviral -6%, HCV inh 8%, Vaccinia Venus -1%, HCMV antiviral -15 and Sm TGR block 3%.
Screening COc1cccc(-c2nnc(SCC3CNC(=O)O3)n2-c2ccc(Cl)cc2)c1 (stereo unspecified) returned VACV mCherry inh -14%, FMDV antiviral -29%, HCV inh -3%, Vaccinia Venus -15%, HCMV antiviral -101* and Sm TGR block -5%.
Screening CCOc1ccc2nc(NC(=O)c3ccccn3)sc2c1 returned VACV mCherry inh 7.9µM*, FMDV antiviral -84%, HCV inh inconclusive, Vaccinia Venus inconclusive, HCMV antiviral -100* and Sm TGR block -7%.
For CCOC(=O)N1CCN(C(=O)CS(=O)Cc2nc(-c3cccc(C)c3)oc2C)CC1 (stereo unspecified) the results were VACV mCherry inh inactive, FMDV antiviral -22%, HCV inh 0%, Vaccinia Venus -7%, HCMV antiviral 5 and Sm TGR block inconclusive.
O=C(/C=C/c1ccc(Cl)cc1)NC(=S)Nc1ccc(NC(=O)c2ccco2)cc1 was read as VACV mCherry inh -21%, FMDV antiviral -22%, HCV inh inconclusive, Vaccinia Venus -29%, HCMV antiviral -70* and Sm TGR block -2%.
`CCSc1nnc(NC(=O)C(C)(C(F)(F)F)C(F)(F)F)s1` gave FMDV antiviral -21%, HCV inh inconclusive, HCMV antiviral -66* and Sm TGR block -20%.
Screening CCn1c(C)nc2cc(S(=O)(=O)Nc3ccc(C)cc3)ccc21 returned VACV mCherry inh inactive, FMDV antiviral -14%, HCV inh -3%, Vaccinia Venus -12% and HCMV antiviral inconclusive.
Screening OC[C@@H]1CN(Cc2ccco2)C[C@H](n2cnc3c(NCc4ccc(F)cc4)ncnc32)O1 returned VACV mCherry inh inactive, FMDV antiviral 4%, Vaccinia Venus -3% and HCMV antiviral -69*.
`COc1ccc(/C=C2\SC(=O)N(CCC(=O)N3CCCCC3CCO)C2=O)cc1` (stereo unspecified) gave VACV mCherry inh -3%, FMDV antiviral -14%, HCV inh inconclusive, Vaccinia Venus -13%, HCMV antiviral -7 and Sm TGR block -9%.
For CCn1c2ccccc2c2cc([N+](=O)[O-])ccc21 the results were VACV mCherry inh -14%, FMDV antiviral -14%, HCV inh inconclusive, Vaccinia Venus -13%, HCMV antiviral -20 and Sm TGR block -1%.
For Cc1ccc(-c2ccc(CN3C(C(C)C)C(=O)N(Cc4cn(CC5CCCCC5)nn4)CCS3(=O)=O)cc2)cc1 (stereo unspecified) the results were VACV mCherry inh -10%, FMDV antiviral -22%, Vaccinia Venus inconclusive and HCMV antiviral 18.
COc1ccccc1C(=O)Nc1ccc(NC(=O)c2ccco2)cn1 was read as VACV mCherry inh inactive, FMDV antiviral 27%, HCV inh inconclusive, Vaccinia Venus -13%, HCMV antiviral 17 and Sm TGR block 2%.
CCOc1ccc(NC(=S)NC(=O)c2ccco2)cc1 was read as VACV mCherry inh -1%, FMDV antiviral 83%, HCV inh -5%, Vaccinia Venus -6%, HCMV antiviral 7 and Sm TGR block 13µM*.
`C=CCC[C@H](Cc1ccc(F)cc1)C(=O)OC[C@H](Cc1c[nH]c2ccccc12)NC(=O)[C@@H](CC=C)CC(=O)N(CCO)Cc1ccccc1` gave VACV mCherry inh inconclusive, FMDV antiviral 40µM*, HCV inh inconclusive, Vaccinia Venus 11µM* and HCMV antiviral 81.
For CCOc1nc(-c2ccccc2)ccc1-c1noc(-c2ccc(C)cc2)n1 the results were VACV mCherry inh -4%, FMDV antiviral -8%, Vaccinia Venus 5%, HCMV antiviral 7 and Sm TGR block 17%.
Screening CSCCNCc1c(C(=O)N2CCOCC2)nc2c(C)cccn12 returned VACV mCherry inh -13%, FMDV antiviral -15%, HCV inh 23%, Vaccinia Venus -6%, HCMV antiviral -4 and Sm TGR block -17%[57.1 µM].
O=C(O)c1cc(-c2cccnc2)nn1-c1ccccn1 was read as VACV mCherry inh -7%, FMDV antiviral -21%, HCV inh -4%, Vaccinia Venus 2%, HCMV antiviral 38 and Sm TGR block -6%.
For CC(=O)Oc1ccc(C(=O)Nc2ccc3c(c2)OCCO3)cc1 the results were VACV mCherry inh inactive, FMDV antiviral -25%, HCV inh -27%, Vaccinia Venus -6%, HCMV antiviral 145 and Sm TGR block 0%.
`Cc1csc2ncnc(N3CCN(S(=O)(=O)c4cccc(C(F)(F)F)c4)CC3)c12` gave VACV mCherry inh -3%, FMDV antiviral inconclusive, Vaccinia Venus -13%, HCMV antiviral -92* and Sm TGR block 1%.
For CCOc1ccccc1-n1nnnc1SCC(=O)NC(=O)Cc1ccccc1 the results were VACV mCherry inh -9%, FMDV antiviral -24%, HCV inh 7%, Vaccinia Venus -3%, HCMV antiviral -13 and Sm TGR block 20µM*.
`CC(C)(C)c1ccc(C(=O)Nc2cccc([N+](=O)[O-])c2)cc1` gave VACV mCherry inh inconclusive, FMDV antiviral -38%, HCV inh inconclusive, Vaccinia Venus inconclusive, HCMV antiviral 14 and Sm TGR block -4%.
COc1nnc(OC)c2ccccc12 was read as VACV mCherry inh -15%, HCV inh inconclusive, Vaccinia Venus -3%, HCMV antiviral inconclusive and Sm TGR block 6%.
O=S(=O)(NC1CCCCCCC1)c1ccc(F)cc1 was read as VACV mCherry inh inconclusive, FMDV antiviral 19%, HCV inh 2%, Vaccinia Venus -13% and HCMV antiviral -6.
Screening COC(=O)C1CCN(c2ccc(C(N)=O)cc2[N+](=O)[O-])CC1 returned VACV mCherry inh -18%, FMDV antiviral -18%, HCV inh 2%, Vaccinia Venus -6%, HCMV antiviral -33 and Sm TGR block 0%.
`CCCc1cc(=O)oc2c(C)c(OCC(=O)NC3CCN(Cc4ccccc4)CC3)ccc12` gave FMDV antiviral -2%, HCV inh 6.3µM*, HCMV antiviral -32 and Sm TGR block 6%.
`C=CCN(Cc1cn(C)nc1-c1cccc(Cl)c1)C1CCS(=O)(=O)C1` (stereo unspecified) gave VACV mCherry inh inactive, FMDV antiviral -10%, HCV inh 10%, Vaccinia Venus -2%, HCMV antiviral 29 and Sm TGR block 28µM*.
CC(C)(C)n1nnnc1C(C1CC1)N1CCC(n2c(=O)[nH]c3ccccc32)CC1 (stereo unspecified) was read as VACV mCherry inh 24%, FMDV antiviral -26%, Vaccinia Venus 4% and HCMV antiviral -10.
